Experimental data published in the supplement of paper PMC12494721.
Counter-ions that a name gives are not always drawn.

Legend:
Conditions in all cases: incubation time: 27 h, anaerobic, 37 °C;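 for the amine columns active = adjusted P below 0.05 in both replicates with a change the same way and a mean fold change under 0.8 or over 1.25; inactive = the rest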
[1] = test system: Clostridium sporogenes DSM 1664; test: growth (OD595) fold change vs plate DMSO controls (fold change (ratio)); higher = more growth
How it was run: (§1)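 Anaerobic 27 h, 37 °C mGAM 96-well cultures were shaken, then read for absorbance at 595 nm. Values were blank-subtracted and corrected for compound background using 20 µM compound solutions in water. A calibration factor of 5 converted them to OD. Growth is the fold change versus the median of plate DMSO controls. Fold changes above 1.5 were set to NA, and values are the mean of 2 biological replicates.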

Escherichia coli IAI1 [2] = test: as above
How it was run: as §1

[3] = test system: Klebsiella aerogenes DSM 30053; test: as above
How it was run: as §1

[4] = test system: Ruminococcus gnavus DSM 108212; test: as above
How it was run: as §1

[5] = test system: Klebsiella aerogenes DSM 30053; test: fold change of Histamine concentration vs plate DMSO controls (fold change (ratio)); higher = more amine produced, active = hit call of the paper (significant change in both replicates, either direction)
How it was run: (§2)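 Amines were quantified by LC–triple-quadrupole MS in dynamic MRM mode against external calibration curves, with drift correction within each batch. The samples were whole anaerobic mGAM cultures of four gut bacterial strains, grown for 27 h at 37 °C in 80 µL wells and extracted with cold acetonitrile/methanol with 0.1% formic acid, then centrifuged. Values are reported as fold change over DMSO controls on the same plate. The mean of 2 biological replicates is given.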

[6] = test system: Clostridium sporogenes DSM 1664; test: fold change of Tryptamine concentration vs plate DMSO controls (fold change (ratio)); higher = more amine produced, active = hit call of the paper (significant change in both replicates, either direction)
How it was run: as §2

[7] = test system: Ruminococcus gnavus DSM 108212; test: as above
How it was run: as §2

Escherichia coli IAI1 [8] = test: fold change of Putrescine concentration vs plate DMSO controls (fold change (ratio)); higher = more amine produced, active = hit call of the paper (significant change in both replicates, either direction)
How it was run: as §2

[9] = test system: Klebsiella aerogenes DSM 30053; test: as above
How it was run: as §2

Escherichia coli IAI1 [10] = test: fold change of Cadaverine concentration vs plate DMSO controls (fold change (ratio)); higher = more amine produced, active = hit call of the paper (significant change in both replicates, either direction)
How it was run: as §2

[11] = test system: Klebsiella aerogenes DSM 30053; test: as above
How it was run: as §2

[12] = test system: Ruminococcus gnavus DSM 108212; test: fold change of 2-Phenylethylamine concentration vs plate DMSO controls (fold change (ratio)); higher = more amine produced, active = hit call of the paper (significant change in both replicates, either direction)
How it was run: as §2

Row | Structure (SMILES) | growth [1] | growth (Escherichia coli IAI1 [2]) | growth [3] | growth [4] | fold change of Histamine concentration [5] | fold change of Tryptamine concentration [6] | fold change of Tryptamine concentration [7] | fold change of Putrescine concentration (Escherichia coli IAI1 [8]) | fold change of Putrescine concentration [9] | fold change of Cadaverine concentration (Escherichia coli IAI1 [10]) | fold change of Cadaverine concentration [11] | fold change of 2-Phenylethylamine concentration [12]
1 | Cc1ccc(N(CC2=NCCN2)c2cccc(O)c2)cc1 [Phentolamine hydrochloride] (20 µM) | 1.07 | 1 | 0.871 | 0.765 | 0.97 (inactive) | 1.03 (inactive) | 1 (inactive) | 1.05 (inactive) | 0.981 (inactive) | 0.652 (active) | 0.993 (inactive) | 1.01 (inactive)
2 | C[C@H]1C[C@@H]2[C@H]([C@@H](O)C[C@@]3(C)[C@H]2CC[C@]3(O)C(=O)CO)[C@@]2(C)C=CC(=O)C=C12 [Methylprednisolone, 6-alpha] (20 µM) | 0.939 | 0.956 | 1.01 | 0.836 | 0.992 (inactive) | 1.03 (inactive) | 1.01 (inactive) | 0.991 (inactive) | 1.05 (inactive) | 1.03 (inactive) | 1.04 (inactive) | 1.03 (inactive)
3 | CCCCCCCCCCCCCCCC[N+](C)(C)CCN(Cc1ccc(OC)cc1)c1ncccn1 [Thonzonium bromide] (20 µM) | 0.856 | 1.04 | 1.02 | 1 | 1.04 (inactive) | 0.673 (active) | 0.742 (active) | 1.06 (inactive) | 1 (inactive) | 0.984 (inactive) | 0.995 (inactive) | 0.782 (inactive)
4 | CN1CCN(c2c(F)cc3c(=O)c(C(=O)O)cn(CCF)c3c2F)CC1 [Fleroxacin] (20 µM) | 0 | 0 | 0 | 0 | 0.153 (active) | 0.0453 (active) | 1.08 (inactive) | 0.785 (inactive) | 0.902 (inactive) | 0.26 (active) | 0.961 (inactive) | 1.15 (inactive)
5 | C=CCc1ccc(OC)c(OC)c1 [Methyleugenol] (20 µM) | 0.942 | 1.08 | 0.993 | 1.06 | 0.992 (inactive) | 0.986 (inactive) | 1.02 (inactive) | 1.02 (inactive) | 0.921 (inactive) | 0.988 (inactive) | 1.15 (inactive) | 1.02 (inactive)
6 | CN1C2CCCC1CC(NC(=O)c1nn(C)c3ccccc13)C2 (stereo not given) [Granisetron] (20 µM) | 1.04 | 1.02 | 1.01 | 1.04 | 1.02 (inactive) | 1.04 (inactive) | 1.07 (inactive) | 1.05 (inactive) | 1 (inactive) | 0.999 (inactive) | 1.01 (inactive) | 1.08 (inactive)
7 | CNC1(C)C2CCC(C2)C1(C)C (stereo not given) [Mecamylamine hydrochloride] (20 µM) | 1.03 | 1.06 | 1.02 | 1.17 | 1.02 (inactive) | 1.06 (inactive) | 1.03 (inactive) | 0.992 (inactive) | 0.994 (inactive) | 0.968 (inactive) | 1 (inactive) | 1.06 (inactive)
8 | CC(Oc1ccccc1)C(=O)N[C@@H]1C(=O)N2[C@@H]1SC(C)(C)[C@@H]2C(=O)O (stereo not given in full) [Phenethicillin potassium salt] (20 µM) | 0 | 1.05 | 0.995 | 0 | 0.936 (inactive) | 0.0424 (active) | 0.045 (active) | 0.969 (inactive) | 0.954 (inactive) | 1.06 (inactive) | 1.02 (inactive) | 0.0417 (active)
9 | CCCCCCNC(=O)n1cc(F)c(=O)[nH]c1=O [Carmofur] (20 µM) | 0.985 | 0.886 | 0.963 | 0.862 | 0.726 (active) | 0.872 (inactive) | 0.983 (inactive) | 0.508 (active) | 0.936 (inactive) | 0.91 (inactive) | 0.974 (inactive) | 1.01 (inactive)
10 | Cc1ncc(CO)c(CO)c1O [Pyridoxine hydrochloride] (20 µM) | 1.06 | 0.974 | 1.06 | 1.01 | 0.916 (inactive) | 1.05 (inactive) | 1.02 (inactive) | 0.925 (inactive) | 0.989 (inactive) | 1.06 (inactive) | 1.02 (inactive) | 1.01 (inactive)
11 | CC(CN(C)C)CN1c2ccccc2CCc2ccccc21 (stereo not given) [Trimipramine maleate salt] (20 µM) | 0.87 | 0.987 | 0.974 | 0.826 | 0.994 (inactive) | 0.985 (inactive) | 0.998 (inactive) | 0.961 (inactive) | 1.01 (inactive) | 1.04 (inactive) | 1 (inactive) | 1.02 (inactive)
12 | CO/N=C(\C(=O)N[C@@H]1C(=O)N2C(C(=O)[O-])=C(C[n+]3ccn4ncccc43)CS[C@H]12)c1nsc(N)n1 [Cefozopran hydrochloride] (20 µM) | 0 | 0.102 | 0.153 | 0.0221 | 1.35 (active) | 0.0264 (active) | 0.0903 (active) | 2.2 (active) | 0.898 (inactive) | 2 (active) | 1.05 (inactive) | 0.0687 (active)
13 | Cn1cc(C(=O)[C@@H]2CCc3[nH]cnc3C2)c2ccccc21 [Ramosetron hydrochloride] (20 µM) | 0.928 | 0.966 | 1 | 0.964 | 0.964 (inactive) | 1.02 (inactive) | 1 (inactive) | 0.969 (inactive) | 1.01 (inactive) | 1.11 (inactive) | 0.997 (inactive) | 1.04 (inactive)
14 | CC(C)Nc1cccnc1N1CCN(C(=O)c2cc3cc(NS(C)(=O)=O)ccc3[nH]2)CC1 [Delavirdine] (20 µM) | 1.03 | 1.01 | 0.995 | 0.754 | 1.04 (inactive) | 0.965 (inactive) | 1.05 (inactive) | 0.984 (inactive) | 0.906 (inactive) | 1.04 (inactive) | 1.05 (inactive) | 1.04 (inactive)
15 | C[C@@H](O)[C@H]1C(=O)N2C(C(=O)O)=C(SCCNC=N)C[C@H]12 [Imipenem] (20 µM) | 0.318 | 1.08 | 0.85 | 0.0868 | 0.772 (inactive) | 0.0417 (active) | 0.0408 (active) | 0.971 (inactive) | 1.03 (inactive) | 1.65 (active) | 1 (inactive) | 0.0463 (active)
16 | CC(C)(C)NCC(O)CSc1nc(-c2ccc(C(N)=O)s2)cs1 (stereo not given) [Arotinolol hydrochloride] (20 µM) | 1.07 | 1.02 | 1.02 | 1.01 | 1.01 (inactive) | 1.01 (inactive) | 1.05 (inactive) | 0.978 (inactive) | 1 (inactive) | 0.928 (inactive) | 0.989 (inactive) | 1.1 (inactive)
17 | O=C(O)CNC(=O)c1ccccc1 [Hippuric acid] (20 µM) | 1.12 | 1.02 | 1.02 | 1.05 | 1.03 (inactive) | 1.05 (inactive) | 1.08 (inactive) | 0.979 (inactive) | 0.997 (inactive) | 0.94 (inactive) | 1.01 (inactive) | 1.09 (inactive)
18 | CCC(=O)O[C@@H]1CC(=O)O[C@H](C)C/C=C/C=C/[C@H](O)[C@H](C)C[C@H](CC=O)[C@H](O[C@@H]2O[C@H](C)[C@@H](O[C@H]3C[C@@](C)(O)[C@@H](OC(=O)CC)[C@H](C)O3)[C@H](N(C)C)[C@H]2O)[C@H]1OC [Midecamycin] (20 µM) | 0.00179 | 0.905 | 0.965 | 0.164 | 0.412 (active) | 0.0271 (active) | 0.143 (active) | 0.909 (inactive) | 1.06 (inactive) | 1.05 (inactive) | 1.05 (inactive) | 0.141 (active)
19 | S=c1[nH]cnc2nc[nH]c12 [Mercaptopurine] (20 µM) | 1.07 | 1.1 | 0.98 | 0.869 | 1.05 (inactive) | 1.01 (inactive) | 0.944 (inactive) | 1.06 (inactive) | 1 (inactive) | 0.879 (inactive) | 0.999 (inactive) | 0.959 (inactive)
20 | COc1ccc2c(c1)C(=O)N(CCc1ccc(S(=O)(=O)NC(=O)NC3CCCCC3)cc1)C(=O)C2(C)C [Gliquidone] (20 µM) | 0.999 | 1.05 | 0.984 | 0.999 | 1.04 (inactive) | 0.929 (inactive) | 0.956 (inactive) | 1.04 (inactive) | 1 (inactive) | 1.04 (inactive) | 0.988 (inactive) | 0.942 (inactive)
21 | CCOC(=O)Nc1ccc(NCc2ccc(F)cc2)nc1N [Flupirtine] (20 µM) | 1.18 | 0.973 | 1.04 | 0.999 | 0.95 (inactive) | 0.95 (inactive) | 1.01 (inactive) | 1.03 (inactive) | 0.993 (inactive) | 1.01 (inactive) | 0.999 (inactive) | 1.03 (inactive)
22 | N=C(N)NS(=O)(=O)c1ccc(N)cc1 [Sulfaguanidine] (20 µM) | 0.947 | 1.07 | 0.963 | 0.676 | 1.04 (inactive) | 1.27 (inactive) | 1.09 (inactive) | 1.2 (inactive) | 0.853 (inactive) | 1.04 (inactive) | 1.05 (inactive) | 1.09 (inactive)
23 | CC(C)Cc1ccc(C(C)C(=O)OCc2ccccn2)cc1 (stereo not given) [Ibuprofen Piconol] (20 µM) | 0.967 | 1 | 0.98 | 1.13 | 1.01 (inactive) | 1.01 (inactive) | 1.1 (inactive) | 1 (inactive) | 1.01 (inactive) | 0.983 (inactive) | 0.996 (inactive) | 1.15 (inactive)
24 | CCCCOc1cc(C(=O)OCCN(CC)CC)ccc1N [Benoxinate hydrochloride] (20 µM) | 1.06 | 0.951 | 0.988 | 1.01 | 1.05 (inactive) | 0.997 (inactive) | 1.04 (inactive) | 0.973 (inactive) | 1.01 (inactive) | 0.978 (inactive) | 0.998 (inactive) | 1.04 (inactive)
25 | OC[C@@H](O)[C@H](O)[C@@H](O)CO [Xylitol] (50 µM) | 1 | 1.05 | 1.11 | 1.12 | 1.08 (inactive) | 1.06 (inactive) | 1.06 (inactive) | 1.03 (inactive) | 1.19 (inactive) | 0.916 (inactive) | 1.02 (inactive) | 1.08 (inactive)
